Tests used:
Format in all cases: functional
Plasmodium falciparum [1] = test: GSK_TCMDC: Inhibition of Plasmodium falciparum 3D7 in whole red blood cells, using parasite LDH activity as an index of growth. Test compounds present at 2uM
Plasmodium falciparum [2] = test: GSK_TCMDC: Inhibition of Plasmodium falciparum Dd2 in whole red blood cells, using parasite LDH activity as an index of growth. Test compounds present at 2uM
HepG2 = test: GSK_TCMDC: Percent inhibition of human HepG2 cell line. Test compounds present at 10uM.

SMILES	Inhibition (Plasmodium falciparum [1]) [%]	Inhibition (Plasmodium falciparum [2]) [%]	Inhibition (HepG2) [%]
CC(C)N1CCC(NC(=O)N2CCCN(c3ncnc4cc(-c5ccccc5)sc34)CC2)CC1.O=C(O)C(F)(F)F	87	11	31
O=C(Nc1cccc(C(F)(F)F)c1)c1ccc(S(=O)(=O)NC2CCN(CC3CCCCC3)CC2)cc1.O=C(O)C(F)(F)F	83	0	25
CN1CCCN(Cc2cccc(-c3ccc(NS(=O)(=O)c4cccc5cccnc45)cc3)c2)CC1.O=C(O)C(F)(F)F	100	87	44

From ChEMBL document CHEMBL1157539, “Thousands of chemical starting points for antimalarial lead identification” (Nature, 2010)
